Laboratory results: PubChem BioAssay (NCI)
Compounds without any hit were thinned out: in the full panel of roughly 79,000, 15% have a hit. Calls of active or inactive are those of the source. No stated cut-off is given here; in the data, active means growth inhibition above about 70%; inactive means the rest.

Key:
[1] = NCI Yeast Anticancer Drug Screen. Data for the rad52 strain (AID 147);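 further: 0% = growth of vehicle-treated control cultures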; settings: S. cerevisiae rad52 mutant growth inhibition, hits give high values
Procedure, shortened: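 Measured: yeast growth inhibition. System: strain with a defined DNA damage repair alteration. Reference: vehicle-treated control cultures.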

[2] = NCI Yeast Anticancer Drug Screen. Data for the rad50EPP+ strain (AID 151);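 further: 0% = growth of vehicle-treated control cultures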; settings: S. cerevisiae rad50 mutant strain, hits give high values
Procedure, shortened: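 One strain with a rad50 alteration (rad50EPP+) was compound-treated, its growth then compared to that of vehicle controls.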

[3] = NCI Yeast Anticancer Drug Screen. Data for the mgt1 strain (AID 153); settings: S. cerevisiae mgt1 mutant growth inhibition, hits give high values
Procedure, shortened: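 After exposure of the mgt1 yeast mutant to compound, growth was measured and reported as inhibition compared with vehicle controls.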

[4] = NCI Yeast Anticancer Drug Screen. Data for the rad50 strain (AID 155);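 further: 0% = growth of vehicle-only cultures of the same strain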; settings: S. cerevisiae rad50 strain growth inhibition, hits give high values
Procedure, shortened: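 Vehicle-treated cultures provide the reference for the growth inhibition reported for compound-exposed, repair-deficient yeast.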

[5] = NCI Yeast Anticancer Drug Screen. Data for the mec2-1 strain (AID 157); settings: S. cerevisiae mec2-1 strain, hits give high values
Procedure, shortened: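 Test agents were screened against the mec2-1 yeast strain, with defined DNA repair or cell cycle alteration. Growth was scored as inhibition against vehicle-only controls.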

[6] = NCI Yeast Anticancer Drug Screen. Data for the sgs1 mgt1 strain (AID 161);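 further: 0% = growth of cultures given vehicle only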; settings: S. cerevisiae sgs1 mgt1 strain, hits give high values
Procedure, shortened: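 Inhibition of yeast growth, normalised to vehicle-treated controls, is reported for a strain bearing genetic alterations in DNA damage repair.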

[7] = NCI Yeast Anticancer Drug Screen. Data for the CLN2oe strain (AID 163);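 further: 0% = growth of vehicle-only control cultures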; settings: S. cerevisiae CLN2oe strain, hits give high values
Procedure, shortened: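 Here, growth inhibition in a cell-cycle-altered yeast strain after compound exposure was quantified against vehicle control growth.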

[8] = NCI Yeast Anticancer Drug Screen. Data for the cln2 rad14 strain (AID 165);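 further: 0% = growth equal to vehicle treated cultures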; settings: S. cerevisiae cln2 rad14 strain, hits give high values
Procedure, shortened: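 Growth of compound-exposed yeast (cln2 rad14 genotype) measured and expressed as inhibition relative to vehicle.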

[9] = NCI Yeast Anticancer Drug Screen. Data for the bub3 strain (AID 167); settings: S. cerevisiae bub3 mutant strain, hits give high values
Procedure, shortened: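 Mutant yeast screening strain plus compound; vehicle-treated cultures serve as the 0% inhibition reference.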

[10] = NCI Yeast Anticancer Drug Screen. Data for the wt2 strain (AID 169); settings: S. cerevisiae wt2 strain growth inhibition, hits give high values
Procedure, shortened: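 Genetically defined yeast strains from a DNA-repair/cell-cycle panel were used. Compound-exposed yeast growth was measured, and the inhibition was calculated relative to vehicle treatment.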

[11] = NCI Yeast Anticancer Drug Screen. Data for the mlh1 strain (AID 171);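 further: 0% = growth of vehicle-treated control cultures of the same strain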; settings: S. cerevisiae mlh1 strain growth inhibition, hits give high values
Procedure, shortened: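 Here the genetically defined yeast mutant is grown with each compound, and the extent to which its growth falls below that of vehicle-exposed cells is reported.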

[12] = NCI Yeast Anticancer Drug Screen. Data for the sgs1 strain (AID 173);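 further: 0% = growth of vehicle-only control cultures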; settings: S. cerevisiae sgs1 mutant, hits give high values
Procedure, shortened: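 Relative growth inhibition, referenced to vehicle, was determined in a yeast strain with a defined alteration affecting DNA damage repair or cell cycle control after compound exposure.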

[13] = NCI Yeast Anticancer Drug Screen. Data for the mlh1 rad18 strain (AID 175); settings: S. cerevisiae mlh1 rad18 strain growth inhibition, hits give high values
Procedure, shortened: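 In this whole-cell yeast screen, a strain with altered DNA damage repair is challenged with compound, and its growth is measured against matched vehicle-treated controls.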

[14] = NCI Yeast Anticancer Drug Screen. Data for the rad18 strain (AID 177); settings: S. cerevisiae rad18 mutant growth inhibition, hits give high values
Procedure, shortened: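 Screen uses a yeast strain with a defined lesion in DNA damage repair; compound effect is read as loss of growth compared to untreated vehicle cultures.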

[15] = at 5.0 µM (retest, dose inferred, filed as 0.5)
[16] = at 50.0 µM (retest, dose inferred, filed as 5.0)

Measured: growth inhibition

CC(=O)Cc1ccc[cH-]1.[Fe+2].c1cc[cH-]c1
inactive: [1]; at 1.2 µM 5% | [1]; at 3.7 µM 7% | [1]; at 11.0 µM 9% | [1]; at 33.0 µM 18% | [1]; at 100.0 µM 46% | [2]; at 1.2 µM 3% | [2]; at 3.7 µM 4% | [2]; at 11.0 µM 8% | [2]; at 33.0 µM 15% | [2]; at 100.0 µM 13% | [3]; at 1.2 µM 8% | [3]; at 3.7 µM 11% | [3]; at 11.0 µM 21% | [3]; at 33.0 µM 11% | [3]; at 100.0 µM 20% | [4]; at 1.2 µM 12% | [4]; at 3.7 µM 24% | [4]; [15] -14% | [4]; at 11.0 µM 22% | [4]; at 33.0 µM 22% | [4]; [16] 8% | [4]; at 100.0 µM 62% | [5]; at 1.2 µM -5% | [5]; at 3.7 µM -5% | [5]; [15] -6% | [5]; at 11.0 µM -1% | [5]; at 33.0 µM 12% | [5]; [16] -12% | [5]; at 50.0 µM 60.6% | [5]; at 100.0 µM 18% | [6]; [15] -4% | [6]; [16] 12% | [7]; at 1.2 µM 4% | [7]; at 3.7 µM 5% | [7]; at 11.0 µM 17% | [7]; at 33.0 µM 23% | [7]; at 100.0 µM 23% | [8]; [15] -7% | [8]; [16] 7% | [8]; at 50.0 µM 40.5% | [9]; at 1.2 µM -4% | [9]; at 3.7 µM -10% | [9]; [15] -4% | [9]; at 11.0 µM 7% | [9]; at 33.0 µM 13% | [9]; [16] 15% | [9]; at 100.0 µM 21% | [10]; at 1.2 µM 2% | [10]; at 3.7 µM 5% | [10]; at 11.0 µM 13% | [10]; at 33.0 µM 17% | [10]; at 100.0 µM 32% | [11]; at 1.2 µM -1% | [11]; at 3.7 µM -3% | [11]; at 11.0 µM -2% | [11]; at 33.0 µM 7% | [11]; at 100.0 µM 29% | [12]; at 1.2 µM 0% | [12]; at 3.7 µM 0% | [12]; at 11.0 µM 9% | [12]; at 33.0 µM 23% | [12]; at 100.0 µM 46% | [13]; [15] 3% | [13]; [16] 68% | [14]; at 1.2 µM 6% | [14]; at 3.7 µM 17% | [14]; at 11.0 µM 29% | [14]; at 33.0 µM 10% | [14]; at 100.0 µM 35%
active: [4]; at 50.0 µM 96.2% | [6]; at 50.0 µM 86.8% | [9]; at 50.0 µM 72.5% | [13]; at 50.0 µM 92.7%
